Data published in PubChem BioAssay (NCATS).
Unmarked numbers belong to inactive results. Inconclusive results are not listed. Where a call stands in place of a potency, no number is given. Calls of active or inactive are those of the source. Unless noted, calls come from the whole dose curve; as a rule, active = well fitted curve in the direction sought with a large enough effect; inconclusive = small, poorly fitted or top-dose-only effect, or another doubt; inactive = no such curve, though single readings can be large; an effect the other way counts as inactive or inconclusive.

Legend:
[1] = target: Cytochrome P450 3A4 (Homo sapiens) (UniProt P08684); assay: qHTS Assay for Inhibitors and Substrates of Cytochrome P450 3A4 (AID 884); conditions: recombinant CYP3A4, Luciferin-PPXE luminescence; series mostly up to 57.1 µM; note: potency is the fitted concentration of half-maximal effect; nearly all actives have a fitted effect of over 50% in size
How it was run: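 20 nM human CYP3A4 with 25 uM Luciferin-PPXE (at KM) in 200 mM KPO4, preincubated 10 min with compound; NADPH regeneration started a 60 min RT reaction. Luciferin detected by luminescence, normalized to 57 uM ketoconazole as full inhibition.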

[2] = target: Cytochrome P450 2C19 (Homo sapiens) (UniProt P33261); assay: qHTS Assay for Inhibitors and Substrates of Cytochrome P450 2C19 (AID 899); conditions: recombinant CYP2C19, luciferin-H EGE luminescence; series mostly up to 11.4 µM; note: nearly all actives have a fitted effect of over 60% in size; note: potency is the fitted concentration of half-maximal effect
How it was run: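 Human CYP2C19 (5nM) with Luciferin-H EGE at 10uM (its KM) in 50mM KPO4 was preincubated with compound for 10 min at 37C. NADPH regeneration started a 60 min 37C reaction. Luciferin was read by luminescence, normalized to 57uM ketoconazole.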

[3] = target: Cytochrome P450 2D6 (Homo sapiens) (UniProt P10635); assay: qHTS Assay for Inhibitors and Substrates of Cytochrome P450 2D6 (AID 891); conditions: recombinant CYP2D6, luciferin-ME EGE luminescence; series mostly up to 11.4 µM; note: nearly all actives have a fitted effect of over 60% in size; note: potency is the fitted concentration of half-maximal effect;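 for activity change, negative = inhibition: luciferin methyl ether substrate demethylated by CYP2D6 with NADPH regeneration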
How it was run: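 Human CYP2D6 (5 nM) with 30 uM Luciferin-ME EGE (at Km) in 100 mM KPO4, compound preincubated 10 min, then NADPH regeneration system for 60 min at room temperature. Luciferin read by luminescence; normalized to 1.43 uM quinidine.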

CP215 = assay: qHTS profiling for inhibitors of Plasmodium falciparum proliferation (AID 504749); note: nearly all actives have a fitted effect of over 60% in size; conditions: P. falciparum in erythrocytes, SYBR Green DNA, 72 h; series mostly up to 28.7 µM
How it was run: (§1)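 P. falciparum-infected erythrocytes (0.3% parasitemia, 2.5% hematocrit final) were exposed to compounds for 72 h at 37 C in 5% CO2, then lysed with SYBR Green buffer overnight at room temperature; parasite DNA fluorescence was normalized to artemisinin and DMSO controls.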

[4] = target: DNA dC->dU-editing enzyme APOBEC-3G (Homo sapiens) (UniProt Q9HC16); assay: qHTS for inhibitors of Vif-A3G interactions: Validation (AID 588379); conditions: Vif-A3G protein interaction assay; series mostly up to 46.1 µM
How it was run: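 HeLa cells stably expressing Vif and A3G-eYFP, 700 cells/well, incubated overnight at 37 deg C, then exposed to compound overnight at 37 deg C. Inhibition of Vif-mediated degradation read as increased yellow fluorescence (Ex 488/Em 500-530) by laser-scanning cytometry.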

[5] = qHTS Assay for Identification of Small Molecule Antagonists for NFkB Signaling Pathway (AID 895; active = well fitted inhibition curve with a large enough effect in the signal ratio, with a control signal flat, not every such curve was filed as active; the % refers to the signal ratio); conditions: NFkB beta-lactamase reporter cells, FRET ratio 460/530, stimulated with 10 pM TNF alpha; series mostly up to 38.3 µM
How it was run: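 NFkB-bla ME-180 cervical carcinoma cells with beta-lactamase reporter under NFkB response element; compounds added, then TNF alpha at 10 pM final (EC50), 5 h at 37 C. LiveBLAzer substrate 2 h, room temperature; emission 460/530 nm at 405 nm excitation.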

[6] = target: Pyruvate kinase (Leishmania mexicana) (UniProt Q27686); assay: qHTS Validation Assay for Inhibitors of Leishmania Mexicana Pyruvate Kinase (AID 945); conditions: purified L. mexicana pyruvate kinase, enzyme activity, E451W mutant enzyme; series mostly up to 57.5 µM
How it was run: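 Substrate mix (0.5 mM PEP, 0.1 mM ADP, 7 mM MgCl2, 50 mM KCl, pH 7.2 imidazole) received compound by pin tool, then 0.2 nM LmPYK E451W. After 1 h at room temperature, PKLight was added and luminescence measured.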

[7] = Confirmation and Secondary Assay for Modulators of Hemoglobin Beta Chain Splicing at IVS2 654 locus (AID 910); conditions: HeLa EGFP-654 splicing reporter, GFP fluorescence, 48 h; series mostly up to 38.3 µM;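 note: per-well total GFP intensity by laser scanning cytometry after 2-day treatment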
How it was run: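 HeLa cells stably carrying EGFP interrupted by mutant beta-globin IVS2-654 intron (CMV-driven) were treated with compound for 2 days at 37C; corrected splicing was scored as total peak GFP intensity per well (488 nm excitation, 500-520 nm emission).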

[8] = qHTS Assay for Identification of Small Molecule Agonists for Hypoxia Response Element Signaling Pathway (AID 914; active = well fitted activation curve with a large enough effect in the signal ratio, with a control signal flat, not every such curve was filed as active; the % refers to the signal ratio; note: potency is the fitted concentration of half-maximal effect); conditions: ME-180 HRE-bla reporter, beta-lactamase ratio, CoCl2, 17 h; activation: stronger effect = higher value
How it was run: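 Read-out: CCF4 FRET ratio of 460nm to 530nm emission (excitation 405nm) after 2.5 hours at room temperature, taken from HRE-bla ME-180 cells that had been exposed to compound and EC50 CoCl2 for 17 hours.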

[9] = target: Muscarinic acetylcholine receptor M1 (Rattus norvegicus) (UniProt P08482); assay: qHTS Assay for Antagonists of Acetylcholine Muscarinic M1 Receptor: Kinetic Measurement of Intracellular Calcium Response (AID 943); conditions: M1-expressing cells, kinetic intracellular calcium fluorescence; series mostly up to 35.3 µM;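 note: Fluo-4 calcium signal as peak divided by basal fluorescence over 4 min; nearly all actives have a fitted effect of over 75% in size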
How it was run: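 CHO cells stably expressing rat M1 were loaded with no-wash Fluo-4 dye for 1 h at 37C, pre-incubated 10 min with compound, then challenged with EC80 carbachol (100 nM final); kinetic calcium read 4 min, peak/basal ratio.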

[10] = target: Muscarinic acetylcholine receptor M1 (Rattus norvegicus) (UniProt P08482); assay: qHTS Assay for Antagonists of Acetylcholine Muscarinic M1 Receptor: Measurement of IP-One Response (AID 944); conditions: CHO-M1 cells, IP-One HTRF, antagonist mode; series mostly up to 46.1 µM; note: nearly all actives have a fitted effect of over 75% in size
How it was run: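 CHO cells expressing rat M1 receptor, recovered overnight, were pre-incubated 10 min with compound, then stimulated 30 min with carbachol at EC80 (200 nM) in LiCl-containing buffer, pH 7.4. IP1 accumulation was read by HTRF (620/665 nm).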

[11] = qHTS profiling for inhibitors of Plasmodium falciparum proliferation (AID 504749); note: nearly all actives have a fitted effect of over 60% in size; conditions: P. falciparum in erythrocytes, SYBR Green DNA, 72 h, at 12.8 µM (top of the series)
How it was run: as §1

[12] = AP1 Signaling Pathway (AID 357; active = well fitted curve in either direction with a large enough effect, not every such curve was filed as active;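 note: ME-180 reporter cells stimulated with EGF at its EC50 level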); conditions: ME-180 AP-1-bla reporter, EGF-induced, beta-lactamase ratio, 5 h; at 7.69 µM (top of the series) unless noted
How it was run: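 Beta-lactamase reporter under AP-1 response element, ME-180 background. Stimulus: EC50 EGF. Compound exposure 5 h, 37 °C. Detection: CCF4, 2.5 h RT, 460/530 nm. Values: AC50 from titration.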

[13] = target: Cytochrome P450 1A2 (Homo sapiens) (UniProt P05177); assay: p450-cyp1a2 (AID 410; calls by dose curve); conditions: recombinant CYP1A2, luciferin-ME demethylation, luminescence; series mostly up to 11.4 µM
How it was run: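 Human CYP1A2 (20nM) demethylated Luciferin-ME at its Km (100uM) in 100mM KPO4. After 10 min compound preincubation, NADPH regeneration ran the reaction 60 min at room temperature. Luciferin was read by luminescence, normalized to 57 uM furafylline.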

[14] = NFAT Signaling Pathway (AID 444; active = well fitted curve in either direction with a large enough effect, not every such curve was filed as active;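 note: carbachol stimulus at about its EC50 of 1 µM final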); conditions: Jurkat NFAT-bla M1, carbachol, beta-lactamase ratio, 5 h; at 7.69 µM (top of the series) unless noted
How it was run: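 Jurkat cells carrying an NFAT-driven β-lactamase reporter and co-transfected muscarinic M1 receptor were treated with compound plus carbachol (1 uM final, an EC50 level) for 5 h at 37 °C. CCF4 loading followed for 1 h at RT; 460/530 nm ratio gave %activity.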

[15] = Stat Signaling Pathway (AID 446; active = well fitted curve in either direction with a large enough effect, not every such curve was filed as active;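 note: ME-180 cervical cancer cells given 40 pM IL-6 alongside compound; SIE-controlled beta-lactamase reporter measured as 460/530 nm FRET emission ratio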); conditions: ME-180 SIE beta-lactamase reporter, IL-6 stimulated, 5 h; at 7.69 µM (top of the series) unless noted
How it was run: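 Reporter line: ME-180 cervical carcinoma, SIE-beta-lactamase. Treatment: compound with 40 pM IL-6, 5 hrs, 37 C, in low-serum OPTI-MEM with 10 mM HEPES pH 7.3. Detection: 460/530 nm fluorescence.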

[16] = target: Glucocorticoid receptor (Homo sapiens) (UniProt P04150); assay: GR-GFP Redistribution (AID 450;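 active = compounds whose dose series gives a full or clear partial fitted curve of increased nuclear translocation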; note: potency is the fitted concentration of half-maximal effect); conditions: U2OS GR-GFP nuclear translocation, laser cytometry, 2 h
[17] = target: Glucocorticoid receptor (Homo sapiens) (UniProt P04150); assay: GR-EFC Redistribution (AID 451; calls by dose curve; note: potency is the fitted concentration of half-maximal effect); conditions: CHO-K1 GR-EFC translocation, beta-gal luminescence, 2 h
How it was run: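 CHO-K1 cells stably expressing nuclear-localized β-gal enzyme acceptor and GR fused C-terminally to the enzyme donor fragment; ligand-driven nuclear translocation restores β-gal by complementation. Compounds titrated up to 46 uM final, 2 h at 37 °C; luminescence read.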

[18] = target: Mitogen-activated protein kinase 10 (Mus musculus) (UniProt Q61831); assay: JNK3 AlphaScreen Assay (AID 530; active = well fitted curve in either direction with a large enough effect, not every such curve was filed as active;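 note: kinase came from lysate of stimulated human HepG2 cells; signal reports phosphorylation of biotinylated GST-cJun 1-79 at Ser73 with 10 µM ATP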); conditions: JNK3 lysate, c-Jun phosphorylation; series mostly up to 11.4 µM
How it was run: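 JNK3 came from HepG2 lysates pre-activated with IL-1beta and TNF-alpha and phosphorylated biotinylated GST-cJun (1-79) at 10 uM ATP, pH 7.6, room temperature. Compounds were titrated. AlphaScreen signal used anti-phospho-cJun (Ser73) antibody.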

[19] = target: 3',5'-cyclic-AMP phosphodiesterase 4B (Homo sapiens) (UniProt Q07343); assay: qHTS Assay for Inhibitors of PDE-IV (AID 607; active = well fitted activation curve with a large enough effect in the main read-out, with a control signal flat, not every such curve was filed as active); conditions: HEK293 ACTOne CNG channel cells, membrane potential fluorescence; series mostly up to 22.9 µM
How it was run: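 Cell-based read-out of cAMP via a modified cyclic nucleotide-gated channel and membrane potential dye (535/590 nm) in HEK293 cells expressing PDE4 endogenously. Compounds tested up to 22.9 uM final; 100 uM RO 20-1724 reference.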

[20] = target: Cytochrome P450 2C9 (Homo sapiens) (UniProt P11712); assay: qHTS Assay for Inhibitors and Substrates of Cytochrome P450 2C9 (AID 883); conditions: recombinant CYP2C9, luciferin-H luminescence, 60 min; series mostly up to 11.4 µM; note: nearly all actives have a fitted effect of over 60% in size
How it was run: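 Human CYP2C9 (10nM) hydroxylated Luciferin-H (100uM, at its KM) to luciferin in 25mM KPO4. Compound was preincubated 10 min at 37C, then NADPH regeneration started a 60 min reaction at 37C. Luminescence was read after detection reagent, normalized to 57uM sulphaphenazole.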

Sequence of Cytochrome P450 2C19 (Homo sapiens) (P33261 whole entry, looked up): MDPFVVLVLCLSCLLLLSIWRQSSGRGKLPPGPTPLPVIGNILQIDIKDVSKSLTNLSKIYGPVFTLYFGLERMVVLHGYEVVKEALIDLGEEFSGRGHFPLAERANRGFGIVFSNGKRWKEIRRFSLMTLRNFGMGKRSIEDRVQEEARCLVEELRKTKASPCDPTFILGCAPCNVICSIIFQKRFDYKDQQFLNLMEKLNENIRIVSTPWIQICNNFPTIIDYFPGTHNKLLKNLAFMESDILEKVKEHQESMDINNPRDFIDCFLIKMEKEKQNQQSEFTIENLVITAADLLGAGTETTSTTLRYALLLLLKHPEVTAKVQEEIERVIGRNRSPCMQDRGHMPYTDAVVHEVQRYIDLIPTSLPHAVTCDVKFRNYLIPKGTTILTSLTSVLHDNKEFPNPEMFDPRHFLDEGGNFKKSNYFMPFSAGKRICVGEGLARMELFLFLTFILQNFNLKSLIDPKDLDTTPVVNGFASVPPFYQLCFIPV
Sequence of Pyruvate kinase (Leishmania mexicana) (Q27686 2-499 E452W): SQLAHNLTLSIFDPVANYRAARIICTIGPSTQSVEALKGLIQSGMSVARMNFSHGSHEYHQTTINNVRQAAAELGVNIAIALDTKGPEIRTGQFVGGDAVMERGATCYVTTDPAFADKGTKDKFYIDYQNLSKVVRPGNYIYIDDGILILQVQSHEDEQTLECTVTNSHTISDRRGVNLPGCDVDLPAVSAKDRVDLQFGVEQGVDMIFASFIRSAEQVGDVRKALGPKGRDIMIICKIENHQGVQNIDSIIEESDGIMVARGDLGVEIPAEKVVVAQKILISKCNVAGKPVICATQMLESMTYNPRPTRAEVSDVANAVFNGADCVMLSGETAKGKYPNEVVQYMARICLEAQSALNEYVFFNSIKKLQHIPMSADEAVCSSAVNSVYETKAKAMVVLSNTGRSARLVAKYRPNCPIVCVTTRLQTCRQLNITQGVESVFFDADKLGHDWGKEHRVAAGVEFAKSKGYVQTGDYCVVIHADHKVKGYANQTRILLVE
Sequence of Cytochrome P450 2D6 (Homo sapiens) (P10635 whole entry, looked up): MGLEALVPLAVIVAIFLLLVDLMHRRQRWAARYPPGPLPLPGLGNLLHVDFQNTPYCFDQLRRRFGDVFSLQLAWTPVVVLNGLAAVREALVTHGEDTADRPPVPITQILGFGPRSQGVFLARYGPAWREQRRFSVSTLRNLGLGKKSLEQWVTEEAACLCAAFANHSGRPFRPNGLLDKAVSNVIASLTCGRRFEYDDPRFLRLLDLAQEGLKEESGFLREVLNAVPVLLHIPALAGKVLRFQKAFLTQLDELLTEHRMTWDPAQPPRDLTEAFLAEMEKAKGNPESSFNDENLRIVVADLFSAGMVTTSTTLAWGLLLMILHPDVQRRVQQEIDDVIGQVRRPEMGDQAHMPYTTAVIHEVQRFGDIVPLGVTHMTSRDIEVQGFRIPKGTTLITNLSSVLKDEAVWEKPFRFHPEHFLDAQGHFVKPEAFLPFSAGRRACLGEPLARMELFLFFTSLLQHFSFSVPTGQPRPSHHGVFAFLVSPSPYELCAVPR
Sequence of Glucocorticoid receptor (Homo sapiens) (P04150 whole entry, looked up, the tested form may be a part): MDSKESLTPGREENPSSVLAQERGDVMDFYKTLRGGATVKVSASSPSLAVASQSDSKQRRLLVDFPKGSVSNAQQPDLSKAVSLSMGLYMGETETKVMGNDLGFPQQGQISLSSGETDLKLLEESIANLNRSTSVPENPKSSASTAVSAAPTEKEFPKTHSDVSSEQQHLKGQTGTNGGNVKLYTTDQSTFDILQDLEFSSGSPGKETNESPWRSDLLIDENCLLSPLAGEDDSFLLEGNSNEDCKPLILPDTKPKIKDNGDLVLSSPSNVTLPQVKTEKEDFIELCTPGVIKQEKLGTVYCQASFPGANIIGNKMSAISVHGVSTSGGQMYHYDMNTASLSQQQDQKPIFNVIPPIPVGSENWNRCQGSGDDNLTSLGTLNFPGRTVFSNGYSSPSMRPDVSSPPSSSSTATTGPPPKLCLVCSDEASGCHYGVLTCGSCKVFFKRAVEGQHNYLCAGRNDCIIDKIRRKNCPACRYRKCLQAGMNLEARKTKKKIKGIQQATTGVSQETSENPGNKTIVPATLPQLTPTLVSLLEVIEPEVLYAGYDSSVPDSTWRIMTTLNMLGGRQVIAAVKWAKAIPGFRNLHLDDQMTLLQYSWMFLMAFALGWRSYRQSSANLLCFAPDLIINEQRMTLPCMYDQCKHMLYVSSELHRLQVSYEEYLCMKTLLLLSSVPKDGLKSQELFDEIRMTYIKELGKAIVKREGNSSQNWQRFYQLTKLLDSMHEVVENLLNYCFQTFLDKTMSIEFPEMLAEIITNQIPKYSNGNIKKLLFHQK
Sequence of Muscarinic acetylcholine receptor M1 (Rattus norvegicus) (P08482 whole entry, looked up): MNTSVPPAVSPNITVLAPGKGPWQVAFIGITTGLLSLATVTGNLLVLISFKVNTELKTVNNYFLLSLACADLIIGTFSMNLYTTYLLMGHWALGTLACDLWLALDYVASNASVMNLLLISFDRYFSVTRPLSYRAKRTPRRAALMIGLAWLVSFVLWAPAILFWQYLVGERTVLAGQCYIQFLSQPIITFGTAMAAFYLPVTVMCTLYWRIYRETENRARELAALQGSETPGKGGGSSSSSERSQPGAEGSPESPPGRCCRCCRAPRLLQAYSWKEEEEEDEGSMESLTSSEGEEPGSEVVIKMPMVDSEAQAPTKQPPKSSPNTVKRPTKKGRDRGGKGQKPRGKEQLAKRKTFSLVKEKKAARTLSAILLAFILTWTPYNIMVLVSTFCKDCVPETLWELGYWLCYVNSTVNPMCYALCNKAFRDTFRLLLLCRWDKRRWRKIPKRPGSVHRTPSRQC
Sequence of 3',5'-cyclic-AMP phosphodiesterase 4B (Homo sapiens) (Q07343 whole entry, looked up): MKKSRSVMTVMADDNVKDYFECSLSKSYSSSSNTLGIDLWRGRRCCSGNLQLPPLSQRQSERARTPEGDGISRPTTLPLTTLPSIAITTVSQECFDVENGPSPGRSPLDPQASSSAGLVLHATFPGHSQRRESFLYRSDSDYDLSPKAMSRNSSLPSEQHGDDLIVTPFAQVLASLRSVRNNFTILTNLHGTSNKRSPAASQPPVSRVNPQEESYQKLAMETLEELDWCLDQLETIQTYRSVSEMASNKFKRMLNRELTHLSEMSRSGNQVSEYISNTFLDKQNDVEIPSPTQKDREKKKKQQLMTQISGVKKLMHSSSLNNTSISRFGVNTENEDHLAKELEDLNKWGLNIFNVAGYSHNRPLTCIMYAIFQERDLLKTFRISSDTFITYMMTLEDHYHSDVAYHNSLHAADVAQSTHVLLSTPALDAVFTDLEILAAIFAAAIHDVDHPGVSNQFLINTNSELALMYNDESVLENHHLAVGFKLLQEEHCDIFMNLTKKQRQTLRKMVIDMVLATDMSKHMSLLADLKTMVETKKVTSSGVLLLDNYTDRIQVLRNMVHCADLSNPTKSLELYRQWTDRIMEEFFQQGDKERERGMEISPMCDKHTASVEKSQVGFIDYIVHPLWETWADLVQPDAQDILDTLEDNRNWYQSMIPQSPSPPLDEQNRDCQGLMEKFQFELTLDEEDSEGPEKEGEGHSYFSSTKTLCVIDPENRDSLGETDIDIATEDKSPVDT
Sequence of Cytochrome P450 3A4 (Homo sapiens) (P08684 whole entry, looked up): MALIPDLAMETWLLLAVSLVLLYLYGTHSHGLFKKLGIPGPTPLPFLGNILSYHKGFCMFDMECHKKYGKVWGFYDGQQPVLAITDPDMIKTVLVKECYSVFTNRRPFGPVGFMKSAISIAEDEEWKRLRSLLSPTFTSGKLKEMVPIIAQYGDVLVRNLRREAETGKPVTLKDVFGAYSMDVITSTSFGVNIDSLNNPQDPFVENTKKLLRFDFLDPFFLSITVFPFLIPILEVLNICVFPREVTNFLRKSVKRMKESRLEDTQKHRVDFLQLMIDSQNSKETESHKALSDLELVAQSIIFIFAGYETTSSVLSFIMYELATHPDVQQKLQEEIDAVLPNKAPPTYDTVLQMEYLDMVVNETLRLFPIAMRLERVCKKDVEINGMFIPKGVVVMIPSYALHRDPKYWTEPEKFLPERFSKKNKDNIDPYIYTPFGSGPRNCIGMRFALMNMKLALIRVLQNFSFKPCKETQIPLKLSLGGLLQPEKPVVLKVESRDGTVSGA
Sequence of Cytochrome P450 1A2 (Homo sapiens) (P05177 whole entry, looked up): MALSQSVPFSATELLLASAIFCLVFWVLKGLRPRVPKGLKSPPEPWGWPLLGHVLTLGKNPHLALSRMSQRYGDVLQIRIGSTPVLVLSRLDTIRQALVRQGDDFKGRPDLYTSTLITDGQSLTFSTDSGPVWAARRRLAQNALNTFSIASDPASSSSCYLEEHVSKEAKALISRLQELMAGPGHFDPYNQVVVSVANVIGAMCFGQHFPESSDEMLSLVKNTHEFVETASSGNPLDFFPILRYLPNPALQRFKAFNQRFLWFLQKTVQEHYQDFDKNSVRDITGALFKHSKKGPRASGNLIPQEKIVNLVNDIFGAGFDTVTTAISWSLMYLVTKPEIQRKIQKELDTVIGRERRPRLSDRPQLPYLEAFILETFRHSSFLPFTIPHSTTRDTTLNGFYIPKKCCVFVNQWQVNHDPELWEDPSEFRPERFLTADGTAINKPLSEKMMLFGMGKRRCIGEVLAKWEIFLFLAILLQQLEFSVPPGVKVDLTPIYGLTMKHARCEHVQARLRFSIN
Sequence of Cytochrome P450 2C9 (Homo sapiens) (P11712 whole entry, looked up): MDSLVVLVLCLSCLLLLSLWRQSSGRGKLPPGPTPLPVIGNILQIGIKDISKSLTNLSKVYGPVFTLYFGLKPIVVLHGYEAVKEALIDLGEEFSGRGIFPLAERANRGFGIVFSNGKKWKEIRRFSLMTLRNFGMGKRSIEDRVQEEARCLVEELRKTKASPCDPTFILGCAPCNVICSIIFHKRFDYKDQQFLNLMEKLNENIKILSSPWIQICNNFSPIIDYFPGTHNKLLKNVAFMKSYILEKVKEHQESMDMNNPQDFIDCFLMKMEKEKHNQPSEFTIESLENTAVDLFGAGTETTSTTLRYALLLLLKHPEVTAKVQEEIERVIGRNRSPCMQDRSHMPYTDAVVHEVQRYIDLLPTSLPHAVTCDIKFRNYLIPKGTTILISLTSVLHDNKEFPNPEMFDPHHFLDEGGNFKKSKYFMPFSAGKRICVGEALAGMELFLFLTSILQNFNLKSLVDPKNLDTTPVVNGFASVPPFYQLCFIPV

## Cc1cc(O)c(C(C)C)cc1C1(c2cc(C(C)C)c(O)cc2C)OC(=O)c2ccccc21
[1]
  Potency: 1.58 µM (active)
[2]
  Potency: 3.16 µM (active)

## N[C@H](COP(=O)(O)O)C(=O)O
[3]
  Potency: inactive
[2]
  Potency: inactive
CP215
  Potency: inactive

## Oc1ccc([C@@H]2CNCCc3c2cc(O)c(O)c3Cl)cc1
[3]
  Potency: 3.16 µM (active)
[4]
  outcome: inactive

## O=C(O)CCCC[C@H]1CCSS1
[5]
  Potency: inactive
[6]
  outcome: inactive

## CN(C)c1ccc(-c2nc(N3CCNCC3)c3ccccc3n2)cc1
[7]
  outcome: inactive

## N#CCCn1c(=O)c(-c2ccccc2)nc2cnc(N3CCNCC3)nc21
[8]
  Potency: 3.16 µM (active)

## CC(C)(C)c1ccc([C@@H](O)CCCN2CCC(C(O)(c3ccccc3)c3ccccc3)CC2)cc1
[8]
  activation: 18.6%

## Cc1nnc(SCC2=C(C(=O)O)N3C(=O)[C@@H](NC(=O)Cn4cnnn4)[C@@H]3SC2)s1
[9]
  Potency: inactive
[10]
  Potency: inactive

## CN1[C@@H]2CC[C@H]1CC(OC(=O)[C@@H](CO)c1ccccc1)C2 (stereo not given in full)
[6]
  outcome: inactive

## C(=C/c1ccccc1)/CN1CCN(C(c2ccccc2)c2ccccc2)CC1
[11]; parasite line A
  activity, negative = inhibition: 1.36%

## COc1cc2nc(N(C)CCCNC(=O)[C@@H]3CCCO3)nc(N)c2cc1OC
[11]; parasite line A
  activity, negative = inhibition: 3.61%
[11]; parasite line B
  activity, negative = inhibition: 7.55%

## OC[C@H](S)CS
CP215
  Potency: inactive

## N[C@H](Cc1ccc(O)c(I)c1)C(=O)O
[12]
  activity change, negative = inhibition: 6.16% [at 38 µM]
[13]
  Potency: inactive
[14]
  activity change, negative = inhibition: 8.86% [at 38 µM]
[15]
  activity, negative = inhibition: -3.36% [at 38 µM]
[16]
  Potency: > 46 µM
[17]
  Potency: > 46 µM
[18]
  Potency: inactive
[19]
  Potency: inactive
[20]
  Potency: inactive
[3]
  Potency: inactive
[2]
  Potency: inactive
